Screen size: about 320,000 compounds; about 200 (0.062%) were called active. Another 6% or so got no clear call; they are omitted. Calls come from the whole dose curve; as a rule, active = well fitted activation curve with a large enough effect; inconclusive = small, poorly fitted or top-dose-only effect; inactive = no such curve, though single readings can be large or run the other way. The full list was thinned out, with actives kept by preference.
assay: qHTS assay for re-activators of p53 using a Luc reporter; settings: H1299 p53-A138V BP100-luciferase reporter, luminescence, 24 h; series mostly up to 92.2 µM; activity change, positive = activation: at the top concentration; note: nearly all actives have a fitted effect of over 45% in size; for activity change, positive = activation: % of control where 0% means no effect
From the text: The p53 tumor suppressor plays a key role in suppression of tumorigenesis and in human carcinogenesis. It is frequently found inactivated in human cancers, mainly by point mutation. These point mutations are found in a wide variety of human cancers and a majority of them affect the DNA binding domain of the protein. The point mutations either alter native p53 conformation or abolish DNA contact. Additionally, cancer cells with p53 mutations are more resistant to chemo-radiation therapies. In order to find activators to reactivate this important protein, a cell-based screen for p53-dependent luciferase-reporter expression was developed. A p53-null H1299 lung cancer cell line was stably co-transfected with a temperature sensitive p53 mutant, p53-A138V, and a p53-responsive BP100-luciferase reporter. This cell model has previously been characterized in a gene chip profiling experiment for p53 activation. By lowering the culture temperature from 37 deg C (mutant p53 conformation) to 32 deg C (w.t. p53 conformation), a 30-60 fold increase in activation of luciferase activity is observed. At assay temperate, 37 deg C, basal reporter expression is very low and after the addition of detection reagent, a luminescent read-out is carried out. NIH Chemical Genomics Center [NCGC] NIH Molecular Libraries Probe Production Centers Network [MLPCN] MLPCN Grant: DA031088-01A1 Assay Provider (PI): Yi Sung, University of Michigan at Ann Arbor
5ul of 1000 cells per well are dispensed in all wells except column 4, into white solid-bottom TC-treated Kalypsys plates. The cells are kept in Opti-MEM and supplemented with 10% FBS and dispensed using a Multidrop (Thermo). Then using the Kalypsys pin-tool, 23nl of compounds are pinned. The compounds are starting concentration at 10mM, with 1:5 dilution, 4 points, and the control compound nocodazole is pinned in column 1 at 25mM, 1:3 dilution, in duplicate, 25mM nocodazole is pinned in column 2. Please note, all concentrations are working concentrations. 5ul of 1pM purified luciferase enzyme is dispensed using the Kalypsys dispenser in column 4. Plates are incubated for 24 hrs at 37 deg C, 5% CO2, and 95% humidity. Then 4ul of the detection reagent Amplite (ABD Bioquest) is added using the Kalypsys dispenser. Plates are incubated for 10 min at ambient room temperature and are then read on the ViewLux (Perkin Elmer) using a clear filter for a luminescent read-out.
Potency is the fitted concentration of half-maximal effect.

| Compound | activity change, positive = activation | Potency |
| --- | --- | --- |
| COc1cccc(-c2sc3ccc(OC)cc3c2-c2ccc(OCCN3CCCCC3)cc2)c1 | 0.454% (inactive) |  |
| CN(C)C(=O)CCc1ccc2c3c([nH]c2c1)[C@]1(C)[C@@H](C(=O)N2CCOCC2)C[C@H](CC(=O)NCCc2ccccn2)C(=O)N1CC3 | 21.2% (inactive) |  |
| CC[C@]12c3[nH]c4ccc(Cl)cc4c3CCN1C(=O)[C@@H](CC(=O)NCCCOC)C[C@@H]2C(=O)N1CCN(C(=O)C2CC2)CC1 | 1.51% (inactive) |  |
| Oc1ccc(/C=N/Nc2ccc(C(F)(F)F)cn2)cc1O | 18.2% (inactive) |  |
| CC1(C)CC[C@@]2(C(=O)O)C(C1)C1=CCC3[C@@]4(C)CC[C@H](O)C(C)(C)C4CC[C@@]3(C)[C@]1(C)C[C@H]2O (stereo partly specified) | -3.51% (inactive) |  |
| CC(C)NC(=O)Nc1cccc2c1O[C@@H](CN(C)S(=O)(=O)c1ccc(F)cc1)[C@@H](C)CN([C@H](C)CO)C2=O | -2.1% (inactive) |  |
| C[C@@H]1CN([C@@H](C)CO)C(=O)c2cccc(NS(=O)(=O)c3ccc(F)cc3)c2O[C@H]1CN(C)C(=O)NC1CCCCC1 | -3.42% (inactive) |  |
| CCCCNS(=O)(=O)CCNCc1ccccc1OC | -5.63% (inactive) |  |
| O=C(NCCc1ccccc1)c1ccc2c(c1)N(Cc1ccccc1)CCS2 | 8.11% (inactive) |  |
| CCN(C(=O)CSc1nnnn1-c1ccc(OC)cc1)C1CCS(=O)(=O)C1 (stereo unspecified) | -2.62% (inactive) |  |
| COc1cc(C)ccc1OCC(=O)OCC(=O)c1ccc[nH]1 | -12.1% (inactive) |  |
| Cc1cc(C(=O)N/N=C/c2ccc(N3CCOCC3)cc2)c(C)o1 | 1.2% (inactive) |  |
| CN(C(=O)c1cccc(NC(=O)C2CCN(C(=O)OC(C)(C)C)CC2)c1)C1CCC1 | -1.82% (inactive) |  |
| Cc1nn(-c2ccccc2)c(Cl)c1/C=C/C(=O)c1ccc(O)cc1 |  | 22.4 µM (active) |
| C=CC[C@@H](CC(=O)N[C@H](CO)Cc1ccccc1)C(=O)N[C@H](C)COC(=O)[C@@H](CC=C)Cc1ccc(F)cc1 | 3.98% (inactive) |  |
| Cc1cccc(-c2noc(CCC(=O)NC3CCCC3)n2)c1 | 3.23% (inactive) |  |
| COc1cccc(CNC(C)C(=O)Nc2ccc(S(=O)(=O)N3CCCC3)cc2)c1 (stereo unspecified) | -4.27% (inactive) |  |
| COc1cc(/C=C/C(=O)Nc2ccc(OC)c(S(=O)(=O)N3CCOCC3)c2)ccc1OCC#N | -10.6% (inactive) |  |
| CCCCNc1c(-c2ccc(OC)c(Sc3ccc(OC)cc3)c2)nc2ccc(Cl)cn12 | 5.53% (inactive) |  |
| O=C(N[C@H]1C/C=C\C(c2ccc(F)cc2)N(Cc2ccccc2)C(=O)C1)OCC1c2ccccc2-c2ccccc21 (stereo partly specified) | -0.803% (inactive) |  |
| O=C(CCc1ccc(S(=O)(=O)N2CCOCC2)cc1)OCC(=O)c1ccc(Br)cc1 | -1.37% (inactive) |  |
| C=CC[C@@H](CC(=O)NCCO)C(=O)N[C@H](C)COC(=O)[C@@H](CC=C)CC(=O)OC(C)(C)C | 2.81% (inactive) |  |
| CC(C)n1cnc2c(NCc3ccccc3)cc(OCC3CCN(C)CC3)cc21 | -11.8% (inactive) |  |
| Cc1ccsc1C(=O)NNC(=O)COc1ccc(Br)cc1 | 19.4% (inactive) |  |
| CCN(C[C@H]1N[C@@](CC)(C(=O)OC)[C@H]2C(=O)N(Cc3ccccc3)C(=O)[C@@H]12)S(=O)(=O)c1ccccc1 | -3.58% (inactive) |  |
| Cc1cc(C(=O)NNC(=O)c2ccccc2O)c(C)o1 | 20.4% (inactive) |  |

| Compound | activity change, positive = activation | Potency |
| --- | --- | --- |
| CC(C)N(C(=O)[C@H]1C[C@H](CC(=O)NCCC2=CCCCC2)C(=O)N2CCc3c([nH]c4cc(CCC(=O)N(C)C)ccc34)[C@]12C)C(C)C | -2.05% (inactive) |  |
| O=C(Nc1ccc(N2CCOCC2)cc1)c1cccc(S(=O)(=O)N2CCOCC2)c1 | -1.76% (inactive) |  |
| COc1cc(OC)cc(C(=O)NC(C(=O)N2CCC2)C(C)C)c1 (stereo unspecified) | -1.81% (inactive) |  |
| Nc1ncnc2c1ncn2[C@@H]1O[C@H](CNS(=O)(=O)c2ccc(-c3ccno3)s2)[C@@H](O)[C@H]1O | -6.9% (inactive) |  |
| CC(=O)Nc1ccc(NC(=S)NC(=O)/C=C/c2ccccc2)cc1 | 1.32% (inactive) |  |
| CC(C)(C)OC(=O)C[C@@H]1C/C=C\C[C@@H](CC(=O)N[C@@H](CO)Cc2ccccc2)C(=O)N2CCC[C@H]2COC1=O | -0.764% (inactive) |  |
| CCN(CC)c1ccc(C(=O)N/N=C(\C)c2cccc(OC)c2)cc1 | 6.61% (inactive) |  |
| COc1ccc(CCOC2OC(CO)C(OC(=O)/C=C/c3ccc(O)c(OC)c3)C(O[C@H]3O[C@@H](C)[C@H](O)[C@@H](O)[C@H]3O)C2O)cc1O (stereo partly specified) | -0.634% (inactive) |  |
| CC[C@]1(C(=O)OC)[C@H]2C(=O)N(Cc3ccccc3)C(=O)[C@H]2[C@H]2CN=C(SCc3ccccc3)N21 | 33.6% (inactive) |  |
| COc1ccc(-c2nc3cc(C)ccn3c2NC2CCCCC2)cc1SC1CCCCC1 | 3.29% (inactive) |  |
| CC(=O)C[C@H](O)CC(=O)[C@@H]1OC(=O)[C@@H](C)C/C=C\Cc2ccccc21 | -0.871% (inactive) |  |
| CCN(C(=O)COC(=O)CCC(=O)c1cccs1)C1CCCCC1 | -2.62% (inactive) |  |
| CC[C@]1(C(=O)OC)[C@H]2C(=O)N(C)C(=O)[C@H]2[C@H]2CN(C)C(=NCc3ccccc3)N21 | -0.397% (inactive) |  |
| CCOC(=O)[C@H]1[C@H]2COc3ccccc3[C@@H]2N2C(=O)CN(Cc3ccccc3)C(=O)[C@@]12C | -0.503% (inactive) |  |
| Cc1ccc(S(=O)(=O)N2CCN(C(=O)COC(=O)CNC(=O)c3ccc(C(C)(C)C)cc3)CC2)c(C)c1 | 9.42% (inactive) |  |
| COc1ccc2[nH]cc(/C=C(/C#N)S(=O)(=O)c3ccccc3)c2c1 | -3.33% (inactive) |  |
| COc1ccc2[nH]c3c(c2c1)CCN1C(=O)C(CC(=O)NCCc2ccccn2)C[C@H](C(=O)N2CCOCC2)[C@@]31C (stereo partly specified) | 6.48% (inactive) |  |
| COC(=O)[C@]1(Cc2ccccc2)N[C@H](CN(C)S(=O)(=O)c2ccc(OC(F)(F)F)cc2)[C@@H]2C(=O)N(C)C(=O)[C@@H]21 | 21.7% (inactive) |  |
| C=CC[C@@H](Cc1ccc(F)cc1)C(=O)OC[C@H]1CCCN1C(=O)[C@H](CC=C)CC(=O)N(CCO)Cc1ccccc1 | 2.23% (inactive) |  |
| O=C(COC(=O)c1cc[n+]([O-])cc1)Nc1ccc(Cl)c(C(F)(F)F)c1 | -6.74% (inactive) |  |
| CC[C@@H]1CCCCc2ccccc2[C@@H](C(=O)C[C@H](O)CC(C)=O)OC1=O | -0.71% (inactive) |  |
| COc1ccc2nc3n(c(=O)c2c1)-c1cc(C)ccc1C(=O)NC3Cc1ccc(O)cc1 (stereo unspecified) | 3.32% (inactive) |  |
| CC[C@]12c3[nH]c4cc(CCC(=O)N(C)C)ccc4c3CCN1C(=O)[C@@H](CC(=O)NCCCN(C)C)C[C@@H]2C(=O)N1CCN(C(=O)c2ccco2)CC1 | -0.34% (inactive) |  |
| O=C(CSc1nc(-c2ccccc2)cs1)Nc1cccc([N+](=O)[O-])c1 |  | 35.5 µM (active) |
| CC[C@]12c3[nH]c4cc(CCC(=O)N(C)C)ccc4c3CCN1C(=O)[C@@H](CC(=O)NCCCn1ccnc1)C[C@@H]2C(=O)N1CCN(C(=O)C2CC2)CC1 | -3.3% (inactive) |  |
